The results in this text go back to PubChem BioAssay (NCATS).

The nature of experiment [1]: Primary qHTS for small molecule stabilizers of the endoplasmic reticulum resident proteome: Secreted ER Calcium Modulated Protein (SERCaMP) assay (AID 1508630). Summed up:
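GLuc-SERCaMP-expressing SH-SY5Y cells, pretreated 16 h with compound, are challenged with thapsigargin to empty ER calcium stores; after 4 h, coelenterazine is added directly to the medium and luminescence is imaged.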
For orientation: qHTS replaces the single test concentration by a dilution series.

Experiment [2] can be described thus: A High-Content qHTS Against Drug Library for the Identification of Small Molecules that Inhibit DYT1 Early Onset Primary Dystonia-Associated Cell Pathology (AID 1645839; calls by dose curve; further: series mostly up to about 46 µM). In short, it runs like this:
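Readout: %pathology, the punctate EGFP-TorsinA distribution from imaging, as the primary channel and cell count as the toxicity counterscreen. HEK293 Flp-In cells expressing delE TorsinA were induced with tetracycline and treated with compound for 48 h.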

Experiment [3] in a line: Primary qHTS for inhibitors of nuclear receptor binding SET domain protein 2 (NSD2) in an isogenic RCH-ACV NSD2 p.E1099K mutant (9B) (AID 1645876). Further: nearly all actives have a fitted effect of over 70% in size. Further: potency means the concentration at half of the fitted maximal effect.
Experiment [4] is described as follows: Primary qHTS for inhibitors of nuclear receptor binding SET domain protein 2 (NSD2) in an RCH-ACV wild type WT cells (2C) (AID 1645877). Further: nearly all actives have a fitted effect of over 70% in size.
The target in experiment [5] is Cytochrome P450 2D6 (Homo sapiens) (UniProt P10635). The experiment is described as follows: Cytochrome P450 family 2 subfamily D member 6 (CYP2D6) small molecule antagonists: luciferase biochemical (cell-free) qHTS assay (AID 1645840; active means well fitted curve in the direction sought with a large enough effect in the repeat runs; an effect the other way counts as inactive or inconclusive; further: nearly all actives have a fitted effect of over 55% in size; further: potency means the concentration at half of the fitted maximal effect). Summed up:
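P450-Glo luminescent screen: recombinant CYP2D6 enzyme–proluciferin substrate mix preincubated with compound 10 min at room temperature, then NADPH regeneration added for 1 h at room temperature. Detection reagent added for 20 min; luciferin light read as relative luminescence units.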

The target of experiment [6] is Cytochrome P450 2C9 (Homo sapiens) (UniProt P11712). The experiment is described as follows: Cytochrome P450 family 2 subfamily C member 9 (CYP2C9) small molecule antagonists: luciferase biochemical (cell-free) qHTS assay (AID 1645842; active means well fitted curve in the direction sought with a large enough effect in the repeat runs; an effect the other way counts as inactive or inconclusive; further: nearly all actives have a fitted effect of over 55% in size; further: potency means the concentration at half of the fitted maximal effect). In short, it runs like this: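 Luminescence, after 20 min with luciferin detection reagent, reflected CYP2C9 turnover during a 1 h NADPH-driven reaction at 37C. Enzyme-substrate mix contained 0.4% bovine serum albumin and was preincubated with compound 10 min at room temperature.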

Experiment [7] addresses Rap guanine nucleotide exchange factor 3 (Homo sapiens) (UniProt O95398). The experiment is described as follows: Confirmatory qHTS for agonist of cAMP-regulated guanine nucleotide exchange factor 3 (EPAC1) (AID 1645881).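 Further: EPAC1 catalysed release of BODIPY-GDP from Rap1B seen as fluorescence loss; nearly all actives have a fitted effect of over 75% in size.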
Experiment [8] has as its target Rap guanine nucleotide exchange factor 4 (Homo sapiens) (UniProt Q8WZA2). The experiment can be described thus: Confirmatory qHTS for agonist of cAMP-regulated guanine nucleotide exchange factor 4 (EPAC2) (AID 1645884).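 Further: nucleotide exchange releases bodipy-GDP from Rap1 and this lowers its fluorescence; nearly all actives have a fitted effect of over 65% in size.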
The target is the same in experiment [9]. The experiment is described as follows: Confirmatory qHTS for antagonist of cAMP-regulated guanine nucleotide exchange factor 4 (EPAC2) (AID 1645885). Further: potency means the concentration at half of the fitted maximal effect; nearly all actives have a fitted effect of over 25% in size.

Several values for one entry are separate records, joined by “and”; a condition that tells them apart may be missing. Equal entries are not always repeated. Inconclusive results are not listed. Activity calls are given as the source filed them. Unless noted, the call rests on the fitted dose curve; in most records, active means well fitted curve in the direction sought with a large enough effect; inconclusive means small, poorly fitted or top-dose-only effect, or another doubt; inactive means no such curve, though single readings can be large; an effect the other way counts as inactive or inconclusive.

Chain of Cytochrome P450 2D6 (Homo sapiens) (P10635 whole entry, looked up): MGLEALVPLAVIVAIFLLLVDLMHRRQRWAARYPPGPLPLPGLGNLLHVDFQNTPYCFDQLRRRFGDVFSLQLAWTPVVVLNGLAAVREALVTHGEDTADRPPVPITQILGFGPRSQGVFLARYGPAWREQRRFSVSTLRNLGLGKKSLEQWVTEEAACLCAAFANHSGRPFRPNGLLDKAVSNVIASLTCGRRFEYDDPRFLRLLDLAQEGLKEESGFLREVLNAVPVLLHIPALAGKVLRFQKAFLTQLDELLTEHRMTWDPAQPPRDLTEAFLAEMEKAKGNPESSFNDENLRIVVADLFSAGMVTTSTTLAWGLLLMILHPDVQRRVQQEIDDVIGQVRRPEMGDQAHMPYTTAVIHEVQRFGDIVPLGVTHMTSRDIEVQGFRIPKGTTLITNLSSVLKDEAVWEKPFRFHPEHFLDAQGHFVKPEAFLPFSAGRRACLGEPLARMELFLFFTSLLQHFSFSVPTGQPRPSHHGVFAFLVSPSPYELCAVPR
Chain of Cytochrome P450 2C9 (Homo sapiens) (P11712 whole entry, looked up): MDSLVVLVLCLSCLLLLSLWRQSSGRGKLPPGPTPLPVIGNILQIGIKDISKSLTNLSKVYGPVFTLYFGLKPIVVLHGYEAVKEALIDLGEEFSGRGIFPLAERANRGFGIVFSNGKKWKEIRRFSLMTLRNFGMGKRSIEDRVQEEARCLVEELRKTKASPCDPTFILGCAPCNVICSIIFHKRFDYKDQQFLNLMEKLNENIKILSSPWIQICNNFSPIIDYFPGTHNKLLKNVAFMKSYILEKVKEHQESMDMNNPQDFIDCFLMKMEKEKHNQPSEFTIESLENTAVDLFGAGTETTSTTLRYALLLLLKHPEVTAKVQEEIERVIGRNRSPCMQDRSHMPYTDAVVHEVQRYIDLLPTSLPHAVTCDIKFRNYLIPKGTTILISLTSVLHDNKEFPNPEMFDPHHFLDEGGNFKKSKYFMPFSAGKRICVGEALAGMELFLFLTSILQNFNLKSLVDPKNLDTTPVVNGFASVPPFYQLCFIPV
Chain of Rap guanine nucleotide exchange factor 4 (Homo sapiens) (Q8WZA2 whole entry, looked up): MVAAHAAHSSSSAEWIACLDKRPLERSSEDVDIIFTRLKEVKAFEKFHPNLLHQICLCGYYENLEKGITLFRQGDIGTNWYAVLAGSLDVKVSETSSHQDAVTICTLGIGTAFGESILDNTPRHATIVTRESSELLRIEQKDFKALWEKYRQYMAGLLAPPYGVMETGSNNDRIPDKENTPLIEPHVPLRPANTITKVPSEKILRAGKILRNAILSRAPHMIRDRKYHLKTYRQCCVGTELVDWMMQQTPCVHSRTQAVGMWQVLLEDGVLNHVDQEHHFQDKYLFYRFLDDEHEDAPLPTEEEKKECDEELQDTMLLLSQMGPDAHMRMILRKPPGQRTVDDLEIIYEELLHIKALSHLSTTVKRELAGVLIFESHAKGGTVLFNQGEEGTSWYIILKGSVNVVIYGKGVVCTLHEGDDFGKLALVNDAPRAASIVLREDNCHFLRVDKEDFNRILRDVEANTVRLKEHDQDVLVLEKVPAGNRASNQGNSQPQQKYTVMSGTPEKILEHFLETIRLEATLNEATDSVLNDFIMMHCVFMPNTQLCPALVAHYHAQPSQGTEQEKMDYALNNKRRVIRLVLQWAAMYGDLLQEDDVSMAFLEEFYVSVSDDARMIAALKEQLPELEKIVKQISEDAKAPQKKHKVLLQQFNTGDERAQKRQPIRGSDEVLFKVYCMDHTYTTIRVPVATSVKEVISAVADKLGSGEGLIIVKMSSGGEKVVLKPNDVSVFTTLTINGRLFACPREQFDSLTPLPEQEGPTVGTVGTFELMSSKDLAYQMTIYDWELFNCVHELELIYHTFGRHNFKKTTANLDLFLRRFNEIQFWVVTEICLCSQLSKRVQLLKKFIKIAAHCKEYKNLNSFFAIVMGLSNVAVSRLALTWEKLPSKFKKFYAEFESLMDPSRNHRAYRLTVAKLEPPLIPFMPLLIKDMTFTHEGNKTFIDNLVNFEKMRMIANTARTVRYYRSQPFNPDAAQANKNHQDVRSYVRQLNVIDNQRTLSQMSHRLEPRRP
Chain of Rap guanine nucleotide exchange factor 3 (Homo sapiens) (O95398 whole entry, looked up): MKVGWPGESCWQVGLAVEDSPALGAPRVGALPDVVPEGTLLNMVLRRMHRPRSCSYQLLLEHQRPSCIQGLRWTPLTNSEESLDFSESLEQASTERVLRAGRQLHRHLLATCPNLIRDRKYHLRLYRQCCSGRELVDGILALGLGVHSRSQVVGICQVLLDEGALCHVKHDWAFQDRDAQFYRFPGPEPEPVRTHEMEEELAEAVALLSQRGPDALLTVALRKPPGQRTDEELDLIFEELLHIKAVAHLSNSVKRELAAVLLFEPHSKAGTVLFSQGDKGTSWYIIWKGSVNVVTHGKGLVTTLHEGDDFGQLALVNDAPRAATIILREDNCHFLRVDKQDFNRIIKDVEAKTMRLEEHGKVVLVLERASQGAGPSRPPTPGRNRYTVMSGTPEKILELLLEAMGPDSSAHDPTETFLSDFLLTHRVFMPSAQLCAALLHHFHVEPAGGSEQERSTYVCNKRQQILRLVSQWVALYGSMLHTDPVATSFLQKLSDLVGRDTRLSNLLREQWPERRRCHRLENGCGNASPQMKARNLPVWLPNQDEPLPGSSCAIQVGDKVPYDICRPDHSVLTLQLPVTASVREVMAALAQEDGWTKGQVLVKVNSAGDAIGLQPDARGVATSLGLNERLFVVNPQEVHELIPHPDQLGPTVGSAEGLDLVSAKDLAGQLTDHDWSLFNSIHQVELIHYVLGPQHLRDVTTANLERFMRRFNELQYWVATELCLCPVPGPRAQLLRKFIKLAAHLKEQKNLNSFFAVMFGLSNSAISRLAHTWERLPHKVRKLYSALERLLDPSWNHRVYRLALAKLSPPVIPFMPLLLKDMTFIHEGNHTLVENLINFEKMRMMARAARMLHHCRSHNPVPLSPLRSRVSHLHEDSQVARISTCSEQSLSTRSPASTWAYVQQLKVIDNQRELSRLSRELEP

As to `O=C(O)CCC(=O)Nc1ccc(S(=O)(=O)Nc2nccs2)cc1`, the Potency result in experiment [1], in experiment [2], in experiment [3] and in experiment [4] was “inactive” throughout.
As to `CN(C)CCOC(c1ccc(Cl)cc1)c1ccccn1` (configuration not stated), the Potency result in experiment [1] and in [6] was “inactive” in each case. Moreover, the Potency in experiment [5] was 15.5 µM (active).
As to `CCC(CC)(CC(=O)Nc1cccc(/C=C/c2nc(C3CCC3)cs2)c1)C(=O)O`, the Potency entry in [1] and in experiment [5] was “inactive” throughout.
For `CCCN(CCc1cccs1)[C@H]1CCc2c(O)cccc2C1`, the Potency entry in experiment [1] and in experiment [6] was “inactive” throughout. In addition, the Potency in experiment [5] was 169 nM (active) and 195 nM (active).
Regarding `CC1=C(C(=O)O)N2C(=O)[C@@H](NC(=O)[C@H](N)c3ccccc3)[C@H]2SC1`, the Potency result in [1], in experiment [2], in [3] and in experiment [4] was “inactive” each time.
On to `C[N+]1(C)CCC(=C(c2ccccc2)c2ccccc2)CC1`, for which the Potency result in experiment [1] and in experiment [6] was “inactive” throughout. Further, in experiment [5], the Potency is 13.8 µM (active).
Turning to `CCN(CC)CCOc1ccc2c(c1)C(=O)c1cc(OCCN(CC)CC)ccc1-2`, the Potency result in [1], in experiment [5] and in experiment [6] was “inactive” throughout. In addition, the Potency in [3] is 9.44 µM (active).
Consider `CC(=O)OC[C@H]1O[C@@H](n2ncc(=O)[nH]c2=O)[C@H](OC(C)=O)[C@@H]1OC(C)=O`, for which the Potency result in [1] and in experiment [6] was “inactive” in each case. The Potency in experiment [5] was 7.76 µM (active).
As to `C/C=C/C=N/NC(=O)c1ccncc1`, the Potency entry in experiment [1], in experiment [2] and in [3] was “inactive” throughout.
As for `CCOC(=O)c1ccc(N)cc1`, the Potency result in experiment [1] and in [5] was “inactive” in each case.
On to `CCCCCCCCCCCCSCCOCCO`, for which the Potency entry in experiment [1], in experiment [2], in experiment [3] and in experiment [4] was “inactive” each time. Also, the Potency in experiment [6] is 12.3 µM (active).
In the case of `COc1ccc(C(=O)c2ccccc2O)c(O)c1`, the Potency entry in [1], in [2], in [3] and in [4] was “inactive” throughout. Also, the call in [7] and in [8] was inactive. Also, in [9], the Potency is 44.1 µM (active).
`Cc1c(-c2ccccc2)oc2c(C(=O)OCCN3CCCCC3)cccc2c1=O`: the Potency result in experiment [1], in experiment [6] and in experiment [3] was “inactive” in each case. Further, the Potency in [5] was 3.89 µM (active).
